# Test results from ChEMBL document CHEMBL3988442, “University of Dundee, Small-Polar-MMV Screening Library” (2021).
# In all, about 69,000 compounds went through this assay and about 1,000 (1.4%) showed an effect of 50% or more. The list comes from a sample in which strong results are over-represented; it also holds similar structures and randomly drawn compounds.
# Test system: Leishmania donovani
# Assay: Leishmania intramacrophage assay
# Assay type: functional, organism-based
# Design: scale not given: in the data most compounds retested in dose-response had high values
compound,measurement,setting,value
Cc1ccnc(NCCCN2CCc3ccccc32)n1,Percent Effect,"30.3 µM, […]",20.07%
Cc1cnc(NCCCN2CCc3ccccc32)nc1,Percent Effect,"30.3 µM, […]",21.16%
CN(C)c1nc(NCCCN2CCc3ccccc32)ncc1F,Percent Effect,"30.3 µM, […]",50.82%
CNC(=O)c1cccc(NC(=O)CN2CCN(S(C)(=O)=O)CC2)c1,Percent Effect,"30 µM, 30.03 µM",9.767%
Cc1ccc(OCC(=O)N(C)Cc2cccc(F)c2)cn1,Percent Effect,"30.3 µM, […]",34.51%
O=C(NC1CCN(CC2CCCC2)C1)N1CCC(OCC2CC2)CC1 (centres undefined),Percent Effect,"30.3 µM, […]",32.77%
O=C(NC1CCN(CC2CC2)C1)N1CCC(OC2CCCCC2)CC1 (centres undefined),Percent Effect,"30.3 µM, […]",53.02%
NC(=O)C1CCN(C(=O)NC2CCN(CC3CCCC3)C2)CC1 (centres undefined),Percent Effect,"30.3 µM, […]",54.02%
CSC(C)(C)CNC(=O)NC1CCN(CC2CC2)C1 (centres undefined),Percent Effect,"30.3 µM, […]",2.957%
O=C(CCN1CCCCO1)NC1CCCN(CC2CCCCC2)C1 (centres undefined),Percent Effect,"30.3 µM, […]",-1.788%
O=C(CCN1CCOCC1)NC1CCCN(CC2CCCCC2)C1 (centres undefined),Percent Effect,"30.3 µM, […]",10.41%
COc1ncccc1C(=O)N1CCCC1c1c(C)n[nH]c1C (centres undefined),Percent Effect,"30.3 µM, […]",18%
Cc1noc(C2CCCN(C(=O)CCCNc3ncccn3)C2)n1 (centres undefined),Percent Effect,30 µM,-32%
CN(CC(=O)N1CCN(c2ncccn2)CC1)c1ccc(Cl)cn1,Percent Effect,"30 µM, 30.03 µM",26.44%
O=C(O)c1ccc(C2CCCN(Cc3ccc(-c4cc[nH]n4)o3)C2)cc1 (centres undefined),Percent Effect,"30.3 µM, […]",54.21%
O=C(O)c1ccccc1C1CCN(Cc2ccc(-c3cc[nH]n3)o2)C1 (centres undefined),Percent Effect,"30.3 µM, […]",8.649%
O=C(O)c1ccc(CC2CCN(Cc3ccc(-c4cc[nH]n4)o3)C2)cc1 (centres undefined),Percent Effect,"30.3 µM, […]",-33.6%
CNC(=O)CNC(=O)Nc1ccc(Br)c(F)c1,Percent Effect,"30.3 µM, […]",-0.911%
CCOc1ccc2ccccc2c1CNCC1CCS(=O)(=O)C1.Cl (centres undefined),Percent Effect,"30.3 µM, […]",-4.478%
COc1ccc2ccccc2c1CNCC1CCS(=O)(=O)C1.Cl (centres undefined),Percent Effect,"30.3 µM, […]",-2.378%
CCOc1ccc2ccccc2c1CNCC1CCNCC1.Cl.Cl,Percent Effect,"30.3 µM, […]",87.01%
CN(C)C(=O)COC1COC2(CCN(S(C)(=O)=O)CC2)C1 (centres undefined),Percent Effect,"30 µM, 30.03 µM",8.131%
COc1ccc(-c2noc([C@@H](C)NS(=O)(=O)CC(C)C)c2C(=O)O)cc1,Percent Effect,"30.3 µM, […]",14.82%
OCc1ccncc1NCc1cnc(-c2ccccn2)s1,Percent Effect,"30.3 µM, […]",26.01%
Cc1nn(CC(=O)NCCc2ccncc2)c(=O)n1Cc1ccccc1,Percent Effect,"30.3 µM, […]",4.169%
C=C(C)COc1cccc(CNCCc2nc(N)cc(O)n2)c1,Percent Effect,"30.3 µM, […]",10.98%
CCOCc1ccc(NC(=O)N2CCOC3(CCC3)C2)cc1,Percent Effect,"30.3 µM, […]",-4.354%
CC1(C)CN(CC(=O)NCc2ccccc2F)C[C@]1(C)O,Percent Effect,"30.3 µM, […]",15.59%
Cc1ccc(C(=O)O)cc1CNC(=O)CN1CC(C)(C)[C@@](C)(O)C1,Percent Effect,"30.3 µM, […]",14.97%
Cc1ccc(C(=O)O)cc1CNC(=O)CN1CC[C@](C)(O)C(C)(C)C1,Percent Effect,"30.3 µM, […]",62.04%
Cn1ccnc1Sc1ccc(S(N)(=O)=O)cn1,Percent Effect,"30.3 µM, […]",-16.43%
Cl.Cn1ccnc1Sc1ccc(N)cn1,Percent Effect,"30.3 µM, […]",50.34%
CN1CCN(S(=O)(=O)c2ccc(Sc3nccn3C)nc2)CC1,Percent Effect,"30.3 µM, […]",0.3902%
COC(=O)CC1C(=O)NCCN1c1nc2c(s1)c(C)nn2C (centres undefined),Percent Effect,"30.3 µM, […]",6.396%
COc1ccc2c(O)c(NC(=O)NCC3CC3)cnc2c1,Percent Effect,"30 µM, 30.03 µM",-30.24%
Cl.O=C1CC2(CCNCC2)C(=O)N1Cc1ccc(F)cc1,Percent Effect,"30.3 µM, […]",26.47%
NC(=O)c1ccc(CN2C(=O)C3(CCNCC3)Nc3ccccc32)cc1,Percent Effect,"30.3 µM, […]",29.82%
CC(C)c1ccc(CN2C(=O)C3(CCNCC3)Nc3ccccc32)cc1,Percent Effect,"30.3 µM, […]",100.4%
N#Cc1cccc(CN2C(=O)C3(CCNCC3)Nc3ccccc32)c1,Percent Effect,"30.3 µM, […]",37.63%
C=Cc1ccc(CN2C(=O)C3(CCNCC3)Nc3ccccc32)cc1,Percent Effect,"30.3 µM, […]",98.05%
C=Cc1ccc(CN2CCCC3(CNC(=O)c4ccccc4O3)C2)cc1 (centres undefined),Percent Effect,"30.3 µM, […]",-7.721%
O=C(O)C(F)(F)F.O=S(=O)(N[C@@H]1CCO[C@]2(CCN(CC3CCOCC3)C2)C1)C1CC1,Percent Effect,"30.3 µM, […]",12.64%
Cn1cccc1C(=O)NCc1cn2c(n1)CN(Cc1cccnc1)CC2.O=C(O)C(F)(F)F.O=C(O)C(F)(F)F,Percent Effect,"30.3 µM, […]",5.106%
Cn1cc(C(=O)NCc2cn3c(n2)CN(Cc2ccccn2)CC3)cn1.O=C(O)C(F)(F)F.O=C(O)C(F)(F)F,Percent Effect,"30 µM, 30.03 µM",26.85%
Cn1cccc1C(=O)NCc1cn2c(n1)CN(Cc1ccccn1)CC2.O=C(O)C(F)(F)F.O=C(O)C(F)(F)F,Percent Effect,"30.3 µM, […]",52.64%
O=C(c1cccc2[nH]ccc12)N1CCC2(CCOC2)C1 (centres undefined),Percent Effect,"30.3 µM, […]",24.57%
Cc1cnc(N2CCOCC3(CCN(c4ccccn4)C3)C2)nc1.O=C(O)C(F)(F)F.O=C(O)C(F)(F)F (centres undefined),Percent Effect,"30.3 µM, […]",-8.514%
CCc1c(C)sc2nc3n(CCN4CCCCC4)nc(SC)n3c(=O)c12,Percent Effect,"30.3 µM, […]",50.52%
CCc1c(C)sc2nc3n(CCN4CCOCC4)nc(SC)n3c(=O)c12,Percent Effect,"30.3 µM, […]",9.764%
CCc1c(C)sc2nc3n(CCN(C)C)nc(SC)n3c(=O)c12,Percent Effect,"30.3 µM, […]",24.34%
CCn1cc(Br)c(C(=O)NCc2cccnc2)n1,Percent Effect,"30 µM, 30.03 µM",0.8694%
N#Cc1cnc(N2CCC3(CC2)OCCO3)nc1N,Percent Effect,"30.3 µM, […]",39.63%
O=C1NCCN1C1CCN(Cc2nc(-c3ccsc3)no2)CC1,Percent Effect,30 µM,51.47%
Cc1ccc(-c2noc(CN3CCC(N4CCNC4=O)CC3)n2)cc1,Percent Effect,30 µM,33.86%
Cc1cccc(-c2noc(CN3CCC(N4CCNC4=O)CC3)n2)c1,Percent Effect,"30 µM, 30.03 µM",37%
Cc1ccccc1-c1noc(CN2CCC(N3CCNC3=O)CC2)n1,Percent Effect,30 µM,45.33%
O=C1NCCN1C1CCN(Cc2nc(-c3ccccc3)no2)CC1,Percent Effect,30 µM,51.92%
O=C1NCCN1C1CCN(Cc2nc(-c3ccoc3)no2)CC1,Percent Effect,"30 µM, 30.03 µM",14.49%
NC(=O)C1CCCN1C(=O)c1cccc2c1OCO2 (centres undefined),Percent Effect,"30.3 µM, […]",-0.4744%
CCC(NC(=O)C1CC1)c1ccccc1OCC(=O)N1CCCC1 (centres undefined),Percent Effect,30 µM,-1.247%
CNC(=O)C1CN(C)CCN(C(=O)CCn2nnc3ccccc32)C1 (centres undefined),Percent Effect,"30.3 µM, […]",12.96%
CN(C)c1ccc(C2CC(=O)Nc3c2cnn3Cc2ccco2)cc1 (centres undefined),Percent Effect,"30.3 µM, […]",7.757%
Cc1nc(-c2ccc(F)cc2)cc(C2CCNCC2)n1,Percent Effect,"30.3 µM, […]",99.23%
CCN(Cc1c(F)cccc1Cl)c1cc(C2CCNCC2)nc(C)n1,Percent Effect,"30.3 µM, […]",100.4%
Cc1nc(C2CCNCC2)cc(N(C)Cc2cc3cc(F)ccc3[nH]2)n1,Percent Effect,"30.3 µM, […]",78.55%
Cc1nc(-c2ccc(F)c(F)c2)cc(C2CCNCC2)n1.Cl,Percent Effect,"30.3 µM, […]",47.49%
Cc1c(CN(C)c2cc(C3CCCNC3)ncn2)[nH]c2ccccc12 (centres undefined),Percent Effect,"30.3 µM, […]",16.72%
CCN(Cc1ccncc1)c1cc(C2CCNCC2)nc(C)n1,Percent Effect,"30.3 µM, […]",4.844%
CN(Cc1cc2cc(F)ccc2[nH]1)c1cc(C2CCCNC2)ncn1 (centres undefined),Percent Effect,"30.3 µM, […]",78.22%
Cc1nc(C2CCNCC2)cc(N(C)CCc2cn[nH]c2)n1,Percent Effect,"30.3 µM, […]",2.569%
COc1ccc2[nH]c(CNc3cc(C4CCNCC4)nc(C)n3)cc2c1,Percent Effect,"30.3 µM, […]",-59.5%
Cc1ccc(-c2cc(C3CCNCC3)nc(C)n2)cc1.Cl,Percent Effect,"30.3 µM, […]",14.23%
CN(Cc1cc2cc(F)ccc2[nH]1)C(=O)C1CC(=O)N(C2CCCC2)C1 (centres undefined),Percent Effect,"30.3 µM, […]",9.704%
CCN(Cc1ccncc1)c1cc(C2CCCNC2)nc(C)n1 (centres undefined),Percent Effect,"30.3 µM, […]",-18.58%
